# Results as given in ChEMBL document CHEMBL3433997, “St. Jude Leishmania screening dataset” (2016).
# Legend:
# Format in all cases: functional
# [1] = target: Solute carrier family 2, facilitated glucose transporter member 1 (Homo sapiens) (UniProt P11166); assay: ST_JUDE_LEISH: Cytotoxicity at 2uM final concentration against transgenic Leishmania Mexicana promastigotes LmGLUT1 that are glucose transport deficient and complemented with the human glucose transporter GLUT1. Activity is measured by DNA content using SYBR green in vitro
# Solute carrier family 2, facilitated glucose transporter member 1 (Homo sapiens), sequence (P11166 whole entry): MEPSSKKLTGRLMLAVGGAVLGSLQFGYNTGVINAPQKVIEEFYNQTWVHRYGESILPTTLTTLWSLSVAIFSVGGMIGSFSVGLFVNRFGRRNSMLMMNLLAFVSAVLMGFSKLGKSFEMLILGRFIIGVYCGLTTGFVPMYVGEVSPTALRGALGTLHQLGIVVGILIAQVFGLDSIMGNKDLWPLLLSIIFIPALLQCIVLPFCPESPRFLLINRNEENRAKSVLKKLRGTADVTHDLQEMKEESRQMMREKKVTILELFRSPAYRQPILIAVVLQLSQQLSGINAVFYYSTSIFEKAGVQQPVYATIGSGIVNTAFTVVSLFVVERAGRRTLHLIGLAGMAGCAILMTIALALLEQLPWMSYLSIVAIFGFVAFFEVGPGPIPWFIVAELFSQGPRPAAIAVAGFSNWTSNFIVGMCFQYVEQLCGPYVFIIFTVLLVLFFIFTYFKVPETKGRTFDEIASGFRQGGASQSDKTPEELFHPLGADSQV
# [2] = target: Hexose transporter 1 (Plasmodium falciparum) (UniProt O97467); assay: ST_JUDE_LEISH: Cytotoxicity at 2uM final concentration against transgenic Leishmania Mexicana promastigotes LmPfHT that are glucose transport deficient and complemented with the Plasmodium falciparum hexose transporter. Activity is measured by DNA content using SYBR green in vitro
# [3] = target: Glucose transporter (Leishmania mexicana) (UniProt O61059); assay: ST_JUDE_LEISH: Cytotoxicity at 2uM final concentration against transgenic Leishmania Mexicana promastigotes LmGT2 that are glucose transport deficient and complemented with the L. Mexicana glucose transporter 2. Activity is measured by DNA content using SYBR green in vitro
Compound,inhibition [1],inhibition [2],inhibition [3]
c1cc(CN2CCN(CCN3CCOCC3)CC2)cc(-c2cccc(-c3nc4ccccc4[nH]3)c2)c1,-0.34%,-0.24%,-1.97%
CN(C)CCCc1cc(NC(=O)Nc2cccc(Cl)c2Cl)ccc1I,1.65%,5.95%,3.83%
CCN(CC)CCCC(C)N=c1cc(C=Cc2ccc([N+](=O)[O-])cc2)[nH]c2ccc(OC)cc12 (centres undefined),2.45%,5.16%,2.98%
Fc1ccc2[nH]c(-c3cccc(-c4ccc(CNCc5cnn(-c6ccccc6)n5)cc4)c3)nc2c1,0.4%,1.9%,0.03%
CCCN1CCN(CCCCNc2c3ccccc3nc3ccccc23)CC1,51.5%,73.8%,27.7%
CCN(CC)C(C)(C)CN(Cc1ccc(-c2ccc(C(F)(F)F)cc2)cc1)C(=O)Cn1c(CCc2cccc(F)c2F)nc(=O)c2ccccc21,6.6%,5.18%,5.98%
CC[C@H]1CN(Cc2ccccc2Br)CC[C@H]1CCCc1ccnc2ccc(O)cc12,3.62%,5.03%,2.43%
C=CCn1c(SCC(=O)Nc2cc(C)ccc2OC)nc2sc(C)cc2c1=O,4.32%,3.15%,2.13%
COc1ccc(C2C(C(=O)Nc3ccc4c(c3)OCO4)c3cc(OC)c(OC)cc3C(=O)N2C)cc1 (centres undefined),2.12%,1.73%,0.53%
CN1CCN(c2cccc(-c3nnc(-c4ccc(OCC(=O)NCc5ccc(C(F)(F)F)cc5)c([N+](=O)[O-])c4)o3)c2)CC1,3.75%,3.68%,-0.17%
Cc1cc2nc(-c3ccc(OCC(=O)NCc4cccc(C(F)(F)F)c4)cc3)[nH]c2cc1C,-2.75%,-1.2%,-1.65%
Cc1cccc2nc(-c3cccc(-c4ccc(C(=O)NCCc5ccc(O)c(=O)[nH]5)cc4)c3)[nH]c12,2.16%,1.89%,2.33%
CCC(CC)C(CC(=O)NC(C)(C)CCc1ccccc1OC)Nc1ccc(C#N)c2ccccc12 (centres undefined),4.46%,3.53%,3.55%
CCN(CC)CCN1C(=O)c2oc3ccc(Cl)cc3c(=O)c2C1c1ccc(SC)cc1 (centres undefined),-3.16%,-2.27%,8.97%
N=c1n(Cc2ccc(Cl)cc2)c2ccccc2n1CC(O)c1ccc(Cl)c(Cl)c1 (centres undefined),0.04%,1.87%,-1.55%
Clc1ccc(C=NN=c2cc[nH]c3ccccc23)cc1,9.89%,8.46%,6.25%
COc1ccc2nccc([C@@H](O)CN3CCC(NC(=O)COc4nc(SCc5ccc(F)cc5)nc5c4CCC5)CC3)c2c1,1.06%,0.81%,-3.16%
O=C(NCCCCCN1CCC(c2c[nH]c3ccccc23)CC1)Nc1cccc(Cl)c1,2.7%,0.53%,0.16%
